In the library only some 11% were active in any assay of this set; here they are far more common.
Sm TGR block: blocks Schistosoma mansoni thioredoxin glutathione reductase; AID 485364; 360,000 tested, 3% active; Potency, µM (series often up to 114 µM), inactives show at the highest dose activity change, negative = inhibition, actives largely listed as inhibitors; purified TGR, DTNB reduction, TNB absorbance 405 nm; Q962Y6; also: % is scaled to controls: 0 for no effect and ±100 for the full control effect; nearly all actives have a fitted effect of over 60% in size
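TGR 20 nM + NADPH 100 uM (dispensed conc.), cpd preinc 15 min RT; start with NADPH (500 uM addition) then DTNB (15 mM addition). Kinetic TNB absorbance, 405 nm filter. Four-parameter Hill fit across titration.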
Pf growth 96h: P. falciparum growth inhibition at 96 hour, primary screen for plastid delayed-death inhibitors; P. falciparum luciferase reporter growth, 96 h; AID 504834; Potency, µM (top dose mostly 28.7 µM), inactives show top-dose activity change, negative = inhibition, actives largely listed as inhibitors; 320,000 tested, 6.9% active; also: % is scaled to controls: 0 for no effect and ±100 for the full control effect
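Two-generation exposure (96 h) targets delayed-death phenotype. Reporter parasites carrying integrated firefly luciferase, in red cells at 2% hematocrit and 0.05% parasitemia final, kept at 37 C, 5% CO2; luminescence loss indicates inhibition.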
Pf growth 48h: P. falciparum growth inhibition at 48 hours (one generation); Potency, µM (doses to about 28.7 µM), for the others: top-dose activity change, negative = inhibition, hits mostly inhibitors; 310,000 tested, 5.9% active; P. falciparum luciferase growth in erythrocytes, 48 h; AID 504832; also: % is scaled to controls: 0 for no effect and ±100 for the full control effect
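Luciferase-expressing P. falciparum in infected erythrocytes (2% hematocrit, 0.1% parasitemia final) in RPMI 1640/0.5% Albumax were exposed to compound for 48 hours at 37 C, 5% CO2; growth read as luminescence.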
AMA1 RON2 block: disrupts binding of P. falciparum AMA1 to RON2; Potency, µM (titrated, usually from 58.2 µM), inactives show top-dose activity change, negative = inhibition, hits mostly inhibitors; AID 720542; 360,000 tested, 0.2% active; AlphaScreen AMA1-biotinylated RON2 peptide binding;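 also: 0% = vehicle wells and -100% = peptide control; nearly all actives have a fitted effect of over 45% in size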
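AMA1 (3D7) with his tag at 25 nM final met compounds first, then biotinylated RON2 peptide at 25 nM; detection used donor plus acceptor beads, 10 µg/mL apiece, read by AlphaScreen after 30 min at room temperature.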
NS1 function inh: influenza NS1 inhibition | Potency, µM (titrated, usually from 46.1 µM), inactives show top-dose activity, positive = more growth | 270,000 tested, 0.4% active | AID 2326; calls by dose curve; also: actives are rising curves; nearly all actives have a fitted effect of over 50% in size
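Recovery from NS1-induced slow growth read by OD600 in budding yeast switched to galactose assay medium (pH 6.0, -URA) at 1:100 dilution. Compound 23 nl per well; the matching strain lacking NS1 serves as control.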
* hit, by the source's call; ? = inconclusive; / = no result shown; ! = repeats disagree; [ ] = dose if it differs, or a comment. Unless noted, calls follow the shape of the dose curve; as a rule, active = well fitted curve in the direction sought with a large enough effect; inconclusive = small, poorly fitted or top-dose-only effect, or another doubt; inactive = no such curve, though single readings can be large; an effect the other way counts as inactive or inconclusive. Potency is read from the fitted curve at half-maximal effect.

SMILES | Sm TGR block | Pf growth 96h | Pf growth 48h | AMA1 RON2 block | NS1 function inh
Cn1c(=O)n(C)c2cc(NC(=O)c3ccc(F)cc3)c(Br)cc21 | 3% | 2.9µM* | ? | 15% | -3%
Cc1ccccc1-c1ccc2n1Cc1cnnn1-c1ccccc1-2 | / | / | / | 25µM* | /
CCc1ccc(/C=C\C(=O)N2CCc3ccccc3C2)cc1 | 13% | 48% | 36% | 12% | -34%
COc1cccc(NC(=S)N(CCCN2CCOCC2)Cc2cn(C)c3ccccc23)c1 | 2% | ? | -22% | -18% | -1%
COc1ccc2cc(C(c3nnnn3Cc3ccccc3)N3CCCCCC3)c(=O)[nH]c2c1 (stereo not given) | 20µM* | ? | ? | 9% | -2%
Cc1cccc(C)c1Nc1nnc(SCC(=O)NCc2cccs2)s1 | -7% | ? | -4% | 8% | -9%
Cc1ccsc1CN(C(=O)COc1ccccc1Cl)C1CCS(=O)(=O)C1 (stereo not given) | 4% | / | / | / | /
CCn1c(SC)nc2c(c1=O)SC(C)C2 (stereo not given) | 0% | 2.3µM* | ? | 14% | -10%
CC(C)COCC(CN(Cc1ccccc1)c1ccccc1)N1CCCC1 (stereo not given) | -5% | ? | 11µM* | -5% | -9%
CCS(=O)(=O)Nc1cccc(C2=NN(S(=O)(=O)c3ccc(F)cc3)C(c3cccs3)C2)c1 (stereo not given) | -10% | 8.3µM* | ? | 0% | ?
O=C(COc1ccc(Br)cc1)Nc1ccncc1 | -30% | ? | / | -2% | -16%
CCOc1cc(/C=C2/C(=N)N3C(=NC2=O)SN=C3S(=O)(=O)CC)ccc1OC(=O)c1ccco1 | -5% | 10µM* | -4% | -11% | 15%
COc1ccccc1NC(=O)C(CC=C(Cl)Cl)C(C)=O (stereo not given) | 35µM* | ? | -62% | 5% | -12%
CCOC(=O)c1ccccc1OC(=O)CS(=O)c1ccccc1[N+](=O)[O-] (stereo not given) | / | 10% | 17% | 4% | 0%
CC1(C(=O)O)CCC(C(=O)Nc2ccccc2O)C1(C)C (stereo not given) | 1% | 12µM* | / | 7% | -4%
CN1C(=O)[C@@H]2C[C@@]3([C@@]45C[C@H]6C(=O)N(C)[C@@H](Cc7ccccc7)C(=O)N6[C@@H]4Nc4ccccc45)c4ccccc4N[C@H]3N2C(=O)[C@@H]1Cc1ccccc1 | 0% | ? | 12µM* | -8% | /
O=C(NN1C(=O)C2C(C1=O)C1C=CC2C12CC2)c1cccc(Cl)c1 (stereo not given) | -33% | ? | 1% | 6% | 0%
Cc1cc(C(=O)NNC(=O)COc2c(C)cc(Br)cc2C)n[nH]1 | 4% | 3% | 5% | 140% | 14%
Cn1cccc1C(=O)N/N=C/c1c(Cl)cccc1Cl | 8% | 265% | / | 0% | -7%
CCC[N+]12CCC(CC1)C(=C(c1ccccc1)c1ccccc1)C2 | -1% | ? | 1.3µM* | -7% | -7%
Fc1ccc(N2CCN(c3nc(CN4CCOCC4)nc4scc(-c5ccccc5)c34)CC2)cc1 | -11% | 7.4µM* | 12µM* | ? | /
O=C(CSc1nc2ccccc2c(=O)n1CCCN1CCOCC1)Nc1ccccc1OC(F)F | / | / | / | -18% | /
COc1ccc2cc1Oc1ccc(cc1)CC1c3c(cc(OC)c4c3Oc3cc5c(cc3O4)CCNC5C2)CCN1C (stereo not given) | 10% | 0.33µM* | 0.52µM* | 14µM* | 0%
O=C(O)CNCCc1ccccc1 | / | / | / | / | -5%
CCc1nc2cccnc2n1-c1ccc(CC(=O)O)cc1 | -10% | 10µM* | -18% | 9% | 4%
SMILES | Sm TGR block | Pf growth 96h | Pf growth 48h | AMA1 RON2 block | NS1 function inh
COc1ccc(OC)c(CNn2c(-c3cccc(C)c3)nc3ccccc3c2=O)c1 | -2% | 8.3µM* | / | -8% | -8%
Cc1ccc(S(=O)(=O)N2CCC(C(=O)NNC(=O)c3ccccc3)CC2)cc1 | -4% | 120% | 3% | 28% | /
C/C(=N\NC1=NCCN1)c1ccccc1 | 11% | ? | -30% | -18% | -2%
COc1ccc(CC(=O)Nc2c3c(nn2-c2cccc(C)c2C)CS(=O)C3)cc1 (stereo not given) | -8% | ? | 8% | -2% | -5%
COc1ccc([C@]23Cc4ccccc4C(O2)C2=C(CCCC2=O)O3)cc1 | 0%[22.9 µM] | 1.5µM* | ? | / | 0%
COC(=O)C1(CO)NC(c2ccc(C)cc2)C2C(=O)N(c3ccccc3)C(=O)C21 (stereo not given) | -15% | -15% | -4% | -1% | 15%
O=C(COC(=O)CNS(=O)(=O)c1ccc(Br)cc1Cl)NC1CC1 | -1% | 34% | 22% | 3% | /
O=C(OCc1cccc([N+](=O)[O-])c1)c1cc(=O)[nH]c2ccccc12 | / | 35% | 31% | / | 1%
COc1ccc(NC(=O)CSc2c(C)nn(-c3nnc(C)c(=O)[nH]3)c2C)cc1 | 10% | 12µM* | -13% | 37% | 1%
N=c1c2c(n(Cc3ccc(Cl)cc3)c3c1CCC3)CCC2 | 6% | 25% | 0.21µM* | -6% | -23%
COc1ccc(NC(=S)N(CCCN2CCOCC2)Cc2cn(C)c3ccccc23)cc1OC | 3% | 4.1µM* | ? | -11% | 13%
CC(=O)c1cccc(N2Cc3ccccc3C2=NC(=O)CCl)c1 | 18µM* | 13µM* | -26% | 1% | 5%
CCCCNC(=O)C(=O)Nc1ccc2c(c1)N(S(=O)(=O)c1cccs1)CCC2 | / | / | / | 0% | /
CCOC(=O)C1(Cc2ccccc2C)CCCN(Cc2ccc(NC(C)=O)cc2)C1 (stereo not given) | 0% | ? | 5.2µM* | -5% | -1%
C/C(=N\S(=O)(=O)c1ccc(C)cc1)N1CCCCC1 | -2%[57.1 µM] | 12µM* | 1% | -3% | 5%
O=[N+]([O-])c1ccccc1CCl | 40µM* | 89% | 32% | -5% | /
CCOc1ccc(NC(=O)CNC(=O)c2nn(-c3ccc(OC)c(OC)c3)c(=O)c3ccccc23)cc1 | 8% | ? | -3% | -10% | 12%
Cc1c(NC(=O)c2ccc(-c3ccc(F)cc3)o2)cccc1-c1nc2ncccc2o1 | -26% | / | / | / | /
OC(c1ccccc1)C1CN(Cc2ccccc2)CCC1(O)c1ccccc1 (stereo not given) | 20µM* | -2% | 0.74µM* | -9% | -1%
CC(C)CCNC(=O)c1ccc(C2SCC(=O)N2Cc2ccco2)cc1 (stereo not given) | 25µM* | -63% | ? | -2% | 11%
CCOc1ccccc1/C=C/c1onc(C)c1S(=O)(=O)N1CCC(C(=O)NC(C)(C)C)CC1 | 1% | 54% | 15µM* | -8% | ?
